# According to PubChem BioAssay AID1347075 (National Center for Advancing Translational Sciences (NCATS), 2019):
# Screen size: about 400,000 compounds; about 5,500 (1.4%) were called active. Another 9% or so got no clear call; they are omitted. Shown is part of a subset that was picked to be rich in actives. A call without a number means that no potency is given here. Values without a mark were called inactive. Calls follow the shape of the dose curve; as a rule, active = well fitted cell-killing curve with a large enough effect; inconclusive = small, poorly fitted or top-dose-only effect, or effect the other way; inactive = flat fitted curve, though single readings scatter.
# Experiment: qHTS assay for MDR1-selective chemotherapeutics: Primary screen using the parental adenocarcinoma cell KB-3-1; also: nearly all actives have a fitted effect of over 60% in size
# Details: KB-3-1 viability, CellTiter-Glo ATP luminescence, 72 h; series mostly up to 46.1 µM
# Summary of the method: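 Here the drug-naive KB-3-1 line serves as comparator for MDR sub-line selectivity; cells received compound titrations, 72 h at 37 °C, then CellTiter-Glo readout.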
# Potency is read from the fitted curve at half-maximal effect.
SMILES,Potency,"activity change, negative = cytotoxic"
CCCS(=O)(=O)N1CCC(n2c(C(F)(F)F)nc3cccnc32)CC1,inactive,–
COc1ccc(C(=O)NCC(c2ccc(N(C)C)cc2)N2CCc3ccccc32)c(OC)c1 (configuration not stated),inactive,–
CCCn1ccc2c(OCC(=O)NCc3ccc(F)cc3)cccc2c1=O,inactive,–
CCCCOc1ccc(NC(=O)c2cc3c(n(-c4ccc(Cl)cc4)c2=O)CCCC3=O)cc1,inactive,–
CCCc1nc2scc(-c3ccc(C)cc3)c2c(=O)n1N,inactive,–
CCOC(=O)c1c(-c2ccc(OC)cc2)oc2ccc(OCc3ccc(C(=O)OC)cc3)cc12,inactive,–
COc1ccc(Nc2cc(=O)oc3ccccc23)cc1,4.11 µM (active),–
Cc1ccccc1NC(=S)N(CCCN1CCOCC1)Cc1cccs1,inactive,–
COc1cc(NC(=O)c2ccccc2)c(OC)cc1NC(=O)Cc1ccccc1,inactive,–
O=C(NCCC1CCCCN1S(=O)(=O)c1cccs1)C(=O)Nc1ccc(F)cc1F (configuration not stated),23.1 µM (active),–
CC(=O)c1cccc(-c2cnc3c(NC=O)cc(-c4ccccc4Oc4ccccc4)cn23)c1,inactive,–
Cc1cccc(-n2c(=O)c3c(c4cc(C)ccc4n3C)n(CC(=O)Nc3ccccc3Cl)c2=O)c1,inactive,–
COc1ccc(NC(=O)CSc2nc3ccccc3[nH]2)cc1,inactive,–
CC(OC(=O)/C=C/c1ccccc1)C(=O)NC1CCCCC1C (configuration not stated),inactive,–
CC(=O)Nc1cccc(-c2cc(NC(C)=O)c3ncc(-c4ccccc4)n3c2)c1,inactive,–
CCOC(=O)c1ccc(N2C(=O)c3n[nH]c(-c4ccco4)c3C2c2ccc(O)cc2)cc1 (configuration not stated),inactive,–
O=C(Nc1ccc2c(c1)OCO2)c1cc(-c2cccc(Cl)c2)on1,inactive,–
Cc1ccc(OCC(=O)Nc2ccc3oc(=O)ccc3c2)cc1C,inactive,–
CCOc1ccc(CNC(=O)c2cccc(Nc3nc4ccccc4n4nnnc34)c2)cc1OC,inactive,–
Cc1cccc(C(=O)NCCc2nc3ccccc3n2Cc2ccccc2Cl)c1,inactive,–
CC(C)c1ccc(NC(=O)c2ccc3c(O)c(S(=O)(=O)c4ccccc4)c(=O)[nH]c3c2)cc1,inactive,–
Cc1ccc(C)c(Cn2c(C)c(CNCc3ccc(F)cc3)c(C(=O)O)c2C)c1,inactive,–
Cn1c(-c2ccco2)nc2cc3ccccc3cc21,18.4 µM (active),–
O=C(CSc1nc2c(c(=O)[nH]1)CN(Cc1ccc3c(c1)OCO3)CC2)Nc1cc(F)ccc1F,inactive,–
Cc1ccc(Cc2cnc(NC(=O)/C(C#N)=C/c3ccc(-c4cccc([N+](=O)[O-])c4)o3)s2)cc1,14.6 µM (active),–

SMILES,Potency,"activity change, negative = cytotoxic"
COc1ccc(NC(=O)c2ccco2)cc1NC(=O)COc1ccc(C)c(C)c1,inactive,–
O=[N+]([O-])c1cc(Br)c(O)c(/C=N/Nc2nc3ccccc3s2)c1,23.1 µM (active),–
COc1ccccc1NC(=O)CSC1=Nc2ccccc2C2=NC(CC(=O)NCc3cccs3)C(=O)N12 (configuration not stated),inactive,–
O=C(NCC(c1ccco1)S(=O)(=O)c1cccs1)c1ccc(F)cc1 (configuration not stated),inactive,–
CN(C)c1ccc(/C=C/c2c3ccccc3nc3ccccc23)cc1,inactive,–
Cc1noc(C)c1S(=O)(=O)N(CC(=O)Nc1ccc2c(c1)OCCO2)c1ccc(C(C)C)cc1,inactive,–
O=S(=O)(CCc1nc2ccccc2o1)c1ccc(Cl)cc1,inactive,–
CC(C)(C)c1ccc(S(=O)(=O)N2CCN(C(=O)c3cc(-c4ccc(Br)cc4)n[nH]3)CC2)cc1,inactive,–
O=C(N/N=C/c1ccc(Cl)c(Cl)c1)c1ccc2nc[nH]c2c1,18.4 µM (active),–
CCc1ccc(NC(=O)c2cc(S(=O)(=O)NC3CCCCCC3)ccc2F)cc1,inactive,–
O=C(OC/C=C/CSc1nnc(-c2cccc3ccccc23)o1)c1ccc(F)cc1,inactive,–
Cc1ccc(C)c(S(=O)(=O)N2CCN(c3ncnc4sccc34)CC2)c1,9.2 µM (active),–
CC(C)Sc1oc(-c2cccs2)nc1S(=O)(=O)c1ccc(Cl)cc1,inactive,–
CCOC(=O)c1ccc(N2C(=O)c3[nH]nc(-c4ccccc4)c3C2c2ccc(C(C)C)cc2)cc1 (configuration not stated),18.4 µM (active),–
OCc1cnc(SCc2ccc(F)cc2)n1Cc1ccc(F)cc1,inactive,–
CCOC(=O)C1CCN(c2csc3ccc(C)cc3c2=O)CC1,inactive,–
COc1ccc(CNC(=O)c2cc3cccc(OC)c3oc2=O)cc1,inactive,–
CC(C)(C)OC(=O)N(Cc1ccco1)S(=O)(=O)c1ccccc1Br,inactive,–
CN(O)C(=S)c1ccccc1,0.0052 µM (active),–
CC1CCCCN1Cc1c(O)ccc2c(=O)c(-c3cccc(Cl)c3)c(C(F)(F)F)oc12 (configuration not stated),inactive,–
CCOc1ccc2nc(N3CCCC(C(=O)Nc4cc(C)ccc4C)C3)sc2c1 (configuration not stated),inactive,–
CCOc1cc(-c2nnc(SCC(=O)NC3CCCC3)nc2-c2ccc(OC)c(OCC)c2)ccc1OC,inactive,–
CC(C)c1ccc(Cn2c(COc3ccccc3)nc3ccccc32)cc1,inactive,–
CCc1nc(C)ccc1OCC(=O)N(CC)CC,inactive,–
CCOc1ccccc1CNC(=O)C1CCCN(S(=O)(=O)c2ccc3c(ccn3C)c2)C1 (configuration not stated),inactive,–

SMILES,Potency,"activity change, negative = cytotoxic"
NNC(=O)C1CCCn2c1nc1sc3c(c1c2=O)CCCC3 (configuration not stated),inactive,–
Cc1ccc2c(c1)-c1c(cnn1CC(=O)Nc1ccccc1C#N)CO2,inactive,–
O=C(Cn1c(=O)n(Cc2ccccc2)c(=O)c2sc3ccccc3c21)Nc1ccccc1F,inactive,–
N#CC(C#N)=CN=c1ccn(Cc2ccc(Cl)cc2Cl)cc1,16.4 µM (active),–
Cc1nn(-c2ccccc2)c(C)c1NC(=O)COc1ccc(Cl)cc1Cl,5.17 µM (active),–
COC(=O)C1C(=O)c2c([nH]c(C(=O)OCCSC)c2C)CC1C (configuration not stated),inactive,–
COc1ccc(C2C(C(C)=O)=C(O)C(=O)N2CCc2c[nH]c3ccccc23)cc1 (configuration not stated),inactive,–
O=C(c1cnn2c1NC(=C1CC1)C=C2C(F)F)N1CCc2ccccc2C1,inactive,–
Cn1ccc(=NC=C(C#N)C#N)c2ccccc21,inactive,–
Cc1ccc(S(=O)(=O)c2nc(-c3cccs3)oc2N2CCCCC2)cc1,inactive,–
CC1CCCCC1NC(=O)/C(C#N)=C/C=C/c1ccccc1[N+](=O)[O-] (configuration not stated),5.8 µM (active),–
COc1ccccc1-n1c(-c2ccc(C)cc2)cn2c3c(=O)n(C)c(=O)n(C)c3nc12,inactive,–
Cc1nc(N=C(N)N)nc2c(C)cccc12,10.3 µM (active),–
NS(=O)(=O)c1ccc(CNC(=O)c2cccc(S(=O)(=O)N3CCc4ccccc43)c2)cc1,inactive,–
Cn1c(C(=O)N2CCC(C(=O)N3CCN(c4ccccc4)CC3)CC2)cc2sccc21,inactive,–
Cc1cc(C)n2ncc(C(=O)Nc3cccc(C#N)c3)c2n1,–,0% [at 9.22 µM]
CCOC(=O)c1c(NC(=O)c2cc(-c3ccc(Cl)cc3)on2)sc2c1CCCC2,inactive,–
CCOc1ccc(-c2cc3c(=O)n(CC(=O)NCc4ccc(OC)cc4)ccn3n2)cc1,inactive,–
C[n+]1ccc(/C=C/c2c[nH]c3ccccc23)cc1,1.16 µM (active),–
CC(=O)c1cccc(NC(=O)c2nc(-c3ccccc3)n(-c3cccc(C)c3)n2)c1,inactive,–
COc1ccc(CC(=O)Nc2ccc(-c3nc4ccccc4s3)c(C)c2)cc1,inactive,–
CCOc1ccc(C(=O)c2cn(Cc3ccccc3OC)c3ccc(F)cc3c2=O)cc1,inactive,–
COc1ccc(-c2nnc(SCC(=O)Nc3ccccc3C)o2)cc1OC,inactive,–
Cc1ccc(C)c(OCC(=O)Nc2sc3c(c2C#N)CCCC3)c1C,inactive,–
O=C(Nc1cc(S(=O)(=O)N2CCCCC2)ccc1Cl)C1COc2ccccc2O1 (configuration not stated),inactive,–

SMILES,Potency,"activity change, negative = cytotoxic"
CN(c1ccccc1)S(=O)(=O)c1ccc(NC(=O)COc2ccccc2)cc1,inactive,–
CCCCCn1c(=O)[nH]c2cc(C(=O)NCCN(C)CCCC)ccc2c1=O,inactive,–
Cc1oc2ncn(CC(C)C)c(=O)c2c1C(=O)N1CCN(c2ccccc2F)CC1,inactive,–
C/C(CC(=O)NCc1ccc(Cl)cc1)=N\NC(=O)COc1ccc(C)cc1Br,5.17 µM (active),–
COc1ccc(Cc2nc3ccc(C(=O)NCc4ccccc4Cl)cc3o2)cc1,inactive,–
CCOC(=O)CN1C(C(=O)c2ccccc2)=C(OC(=O)C(C)(C)C)c2ccccc2S1(=O)=O,inactive,–
Cc1c(CN2CCC(CO)(CCOc3ccccc3)CC2)[nH]c2ccc(Cl)cc12,14.6 µM (active),–
Cc1ccc2nc(COc3cccc(NC(=O)c4ccccc4Cl)c3)cc(=O)n2c1,inactive,–
C=CCn1nc(C(=O)OCC)cc1-c1sc(NC(=O)c2ccccc2)nc1C,inactive,–
COc1ccc(CNC(=O)C2=Cc3cccc(OC)c3OC2)cc1OC,inactive,–
CC(=O)Cn1cnc2c(cnn2-c2ccccc2)c1=O,inactive,–
CNc1cncc(-c2ccc(NS(C)(=O)=O)cc2)n1,2.91 µM (active),–
COc1cc(NC(=O)Cn2nc(-c3ccc(C)c(C)c3)ccc2=O)cc(OC)c1,inactive,–
CCOc1ccc(N(CC(=O)OC)S(=O)(=O)c2c(C)noc2C)cc1,inactive,–
COc1ccccc1NC(=O)c1cc(S(=O)(=O)NCCc2ccccc2)ccc1F,inactive,–
O=C(Cc1ccccc1)N/N=C/c1ccc(Cl)cc1Cl,inactive,–
O=C(Nc1ccc(-c2nc3cc(NC(=O)c4ccccc4Cl)ccc3o2)cc1)c1ccccc1Cl,inactive,–
Cc1cc(=O)oc2cc(OC(C)C(=O)NCCc3ccc(S(N)(=O)=O)cc3)ccc12 (configuration not stated),inactive,–
Cc1cccc(C(=O)Nc2ccc(-c3nc4ccccc4s3)c(C)c2)c1,inactive,–
COCCn1nnnc1C(c1cc2ccc(OC)cc2[nH]c1=O)N1CCc2ccccc2C1 (configuration not stated),inactive,–
COc1ccc(C2CC(=O)N(Cc3ccccc3C)c3c2c(C)nn3-c2nc(C)cc(C)n2)c(OC)c1 (configuration not stated),inactive,–
Cc1ccccc1CCNC(=O)C1CCN(c2nc3ccccc3nc2C(F)(F)F)CC1,inactive,–
